# Test results taken from PubChem BioAssay (NCATS).
# “And” between values parts separate entries of the source, which are not always exact repeats. Identical values can stand only once. Values without a mark were called inactive. Records with an inconclusive call do not appear. Where a call stands in place of a potency, no number is given. For part of these data: Potency and affinity values are given separately. The source made the active and inactive calls. Unless noted, the rule behind the calls is not given here.
# What was measured:
# [1] = Ebola virus entry assay, ratio channel
# [2] = Ebola virus entry assay, green channel fluorescence
# [3] = Ebola virus entry assay, reporter ratio channel; Channel type: primary
# [4] = Ebola virus entry assay, blue channel (ratio component)
# [5] = qHTS assay for cell viability of HEK293 cells (AID 743288; active = well fitted cell-killing curve with a large enough effect; note: nearly all actives have a fitted effect of over 50% in size); settings: ATP luminescence (CellTiter-Glo), 18 h; max response: active compounds read low
# In short: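 Steps: plate 2,000 parental HEK293 cells per well; incubate ≥5 h, 37 C; add compounds in DMSO; incubate 18 h, 37 C; add CellTiter-Glo; wait 30 min at room temperature; read luminescence.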
# [6] = qHTS assay for cell viability of the p53RE-bla HCT-116 cell line (AID 743292; active = well fitted cell-killing curve with a large enough effect; note: nearly all actives have a fitted effect of over 55% in size); settings: p53RE-bla HCT-116 viability, ATP luminescence, 16 h; series mostly up to 95 µM
# In short: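 After plating at 4,000 cells per well and a 5 h rest at 37 C, HCT-116 cells carrying p53RE-bla received test chemicals in DMSO. Sixteen hours later at 37 C, CellTiter-Glo was added and luminescence recorded following 30 min at room temperature.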
SMILES,outcome [1],outcome [2],outcome [3],outcome [4],AC50 [3],max response [5],Potency [6],AC50 [1]
CC(C)NCC(O)c1ccc([N+](=O)[O-])cc1 (stereo unspecified),inactive,inactive,inactive,inactive,–,–,–,–
CCc1c(C)[nH]c2c1C(=O)C(CN1CCOCC1)CC2 (stereo unspecified),inactive,inactive,inactive,inactive,–,–,–,–
CCC(C(=O)O)c1ccc(N2Cc3ccccc3C2=O)cc1 (stereo unspecified),inactive,inactive,inactive,inactive,–,–,–,–
COc1ccc2c(c1)c1c3n2CCN(C)C3=NCC1,inactive,inactive,inactive,inactive,–,–,–,–
CCCCCCCCCCCCCC(=O)OC(C)C,inactive,inactive,inactive,inactive,–,–,–,–
CS(=O)(=O)Nc1ccc([N+](=O)[O-])cc1Oc1ccccc1,inactive,inactive,inactive,inactive,–,–,–,–
c1ccc2occc2c1,inactive,inactive,inactive,inactive,–,–,–,–
O=S(c1cc(Cl)cc(Cl)c1O)c1cc(Cl)cc(Cl)c1O,inactive,inactive,inactive,inactive,–,–,–,–
CC(C)OC(=O)c1cc(C(=O)OC(C)C)cc([N+](=O)[O-])c1,inactive,inactive,inactive,inactive,–,–,–,–
NC(CO)C(=O)NNCc1ccc(O)c(O)c1O (stereo unspecified),inactive,inactive,inactive,inactive,–,–,–,–
CC(C)C(C)(C)C(C)(C)C(C)(C)S,inactive,inactive,inactive,inactive,–,–,–,–
CCCCC/C(C=O)=C\c1ccccc1,inactive,inactive,inactive,inactive,–,–,–,–
CCCCC(CC)COC(=O)c1ccccc1C(=O)O (stereo unspecified),inactive,inactive,inactive,inactive,–,–,–,–
Nc1ccc(O)c([N+](=O)[O-])c1,inactive,inactive,–,–,31.6 µM (active),–,–,–
CC1(C)CC/C(=C/c2ccc(Cl)cc2)C1(O)Cn1cncn1 (stereo unspecified),inactive,inactive,inactive,inactive,–,–,–,–
S=c1[nH]c2ccccc2s1,inactive,inactive,inactive,inactive,–,–,–,–
CN1C(=O)c2ccccc2C1=O,inactive,inactive,inactive,inactive,–,–,–,–
CC(C)(C)c1ccc(O)c(O)c1,inactive,inactive,inactive,inactive,–,–,–,–
NCCO,inactive,inactive,inactive,inactive,–,–,–,–
CC(=O)Oc1cccc(C)c1,inactive,inactive,inactive,inactive,–,–,–,–
COC(=O)c1c(Cl)c(Cl)c(C(=O)OC)c(Cl)c1Cl,inactive,inactive,inactive,inactive,–,–,–,–
Nc1nc2c(ncn2CCC(CO)CO)c(=O)[nH]1,inactive,inactive,inactive,inactive,–,–,–,–
N=C1N=C(N)c2cc3ccccc3cc21,inactive,inactive,inactive,inactive,–,–,–,–
CCCCCCCC(=O)OCC(O)CO (stereo unspecified),inactive,inactive,inactive,–,–,–,–,–
CCC(C)(Oc1ccc(C2(c3ccc(OC(C)(CC)C(=O)O)cc3)CCCCC2)cc1)C(=O)O (stereo unspecified),inactive,inactive,inactive,inactive,–,–,–,–

SMILES,outcome [1],outcome [2],outcome [3],outcome [4],AC50 [3],max response [5],Potency [6],AC50 [1]
O=[N+]([O-])c1ccc([As](=O)(O)O)cc1,inactive,inactive,inactive,inactive,–,–,–,–
CN(C)CC/C=C1/c2ccccc2COc2ccc(CC(=O)O)cc21,inactive,inactive,inactive,inactive,–,–,–,–
OCc1c[nH]c2ccccc12,inactive,inactive,inactive,inactive,–,–,–,–
CC1=C(/C=C/C(C)=C/C=C/C(C)=C/C(=O)O)C(C)(C)CCC1,inactive,inactive,inactive,inactive,–,–,–,–
COc1ccccc1O,inactive,inactive,inactive,inactive,–,–,–,–
O=c1cc(-c2ccccc2)oc2ccccc12,inactive,inactive,–,–,31.6 µM (active),–,–,–
C[N+](C)(C)CC(=O)O,inactive,inactive,inactive,inactive,–,–,–,–
Cc1ccc(N)cc1O,inactive,inactive,–,–,31.6 µM (active),–,–,–
CC1=C(C/C=C(\C)CCC[C@H](C)CCC[C@H](C)CCCC(C)C)C(=O)c2ccccc2C1=O,inactive,inactive,inactive,inactive,–,–,–,–
Nc1ccc([N+](=O)[O-])cc1O,inactive,inactive,inactive,inactive,–,–,–,–
CC(C)(c1ccc(O)cc1)c1ccc(O)cc1,inactive,inactive,–,–,44.7 µM (active),–,–,–
CC(C)(C)C(O)/C=C/c1ccc2c(c1)OCO2 (stereo unspecified),inactive,inactive,inactive,inactive,–,–,–,–
O=C1NS(=O)(=O)c2ccccc21,inactive,inactive,inactive,inactive,–,–,–,–
O=[N+]([O-])c1cc([N+](=O)[O-])c2ccccc2c1,inactive,inactive,inactive,inactive,–,-3.94%,inactive,–
Nc1ccc(Cl)cc1,inactive,inactive,inactive,inactive,–,-6.22%,inactive,–
O=S(=O)(O)C(F)(F)C(F)(F)C(F)(F)C(F)(F)C(F)(F)C(F)(F)C(F)(F)C(F)(F)F,inactive,inactive,inactive,inactive,–,-7.88% and -13.4%,inactive,–
Oc1ccc2c3c1O[C@H]1[C@@H](O)C=C[C@H]4[C@@H](C2)NCC[C@@]341,inactive,inactive,inactive,inactive,–,–,–,–
O=C(Nc1ccccc1-c1ccc(Cl)cc1)c1cccnc1Cl,–,inactive,inactive,inactive,–,-25.4%,inactive,22.4 µM (active)
O=S(=O)(c1ccc(Cl)cc1)c1ccc(Cl)cc1,inactive,inactive,inactive,inactive,–,-6.49% and -9.97% and -17.8%,inactive,–
CCCCC(CC)COC(=O)/C=C/c1ccc(OC)cc1 (stereo unspecified),inactive,inactive,inactive,inactive,–,–,–,–
O=C(O)CCCOc1ccc(Cl)cc1Cl,inactive,inactive,inactive,inactive,–,-3.48%,inactive,–
COc1nn(CSP(=S)(OC)OC)c(=O)s1,inactive,inactive,inactive,inactive,–,-26%,inactive,–
OCCCBr,inactive,inactive,inactive,inactive,–,2.95%,inactive,–
O=[N+]([O-])/N=C1\NCCN1Cc1ccc(Cl)nc1,inactive,inactive,inactive,inactive,–,-6.64%,inactive,–
CO/C=C(/C(=O)OC)c1ccccc1Oc1cc(Oc2ccccc2C#N)ncn1,inactive,inactive,–,–,31.6 µM (active),-25.4%,inactive,–

SMILES,outcome [1],outcome [2],outcome [3],outcome [4],AC50 [3],max response [5],Potency [6],AC50 [1]
C=CC(=O)NCNC(=O)C=C,inactive,inactive,inactive,inactive,–,3.56% and -2.17%,inactive,–
O=C(NO)c1ccccc1,inactive,inactive,inactive,inactive,–,–,–,–
COc1ccc(C(c2ccc(OC)cc2)C(Cl)(Cl)Cl)cc1,–,inactive,–,–,22.4 µM (active),-23.2% and -28.9% and -19.6%,inactive,22.4 µM (active)
CC(C)(C)C(O)C(Oc1ccc(Cl)cc1)n1cncn1 (stereo unspecified),inactive,inactive,inactive,inactive,–,-2.21%,inactive,–
CCCCCCCCCC(CC)c1ccc(S(=O)(=O)O)cc1 (stereo unspecified),–,inactive,–,–,31.6 µM (active),-11.2% and -4.04%,inactive,31.6 µM (active)
Brc1ccccc1-c1ccccc1,inactive,inactive,inactive,inactive,–,–,–,–
CS(=O)(=O)c1ccc(C(=O)C2C(=O)CCCC2=O)c([N+](=O)[O-])c1,inactive,inactive,inactive,inactive,–,-4.44%,inactive,–
Nc1ccc(Sc2ccc(N)cc2)cc1,inactive,inactive,inactive,inactive,–,1.17% and -4.98%,inactive,–
CCO/N=C(\CC)C1=C(O)CC(c2c(C)cc(C)cc2C)CC1=O (stereo unspecified),inactive,inactive,inactive,inactive,–,-20.6%,inactive,–
ClC1=C(Cl)[C@]2(Cl)[C@@H]3[C@@H]4C[C@@H]([C@H]5O[C@@H]45)[C@@H]3[C@@]1(Cl)C2(Cl)Cl,–,inactive,–,inactive,5.62 µM (active),-27.3%,inactive,5.62 µM (active)
CC1=NN(c2ccccc2)C(=O)C1,inactive,inactive,inactive,inactive,–,–,–,–
O=[N+]([O-])c1c(Cl)c(Cl)cc(Cl)c1Cl,inactive,inactive,inactive,inactive,–,-0.234%,inactive,–
Nc1ccc([N+](=O)[O-])cc1,inactive,inactive,inactive,inactive,–,-4.75%,inactive,–
CC[N+](C)(CC)CCOC(=O)C(O)(c1ccccc1)C1CCCCC1 (stereo unspecified),inactive,inactive,inactive,inactive,–,–,–,–
Nc1nnnn1-c1ccccc1,inactive,inactive,inactive,inactive,–,–,–,–
CC(C)Oc1cccc(NC(=O)c2ccccc2C(F)(F)F)c1,inactive,inactive,inactive,inactive,–,-13.1%,inactive,–
c1cc2ccc3cccc4ccc(c1)c2c34,inactive,inactive,inactive,inactive,–,-10.7% and -22.9%,inactive,–
CC(C)(C)c1nnc(NS(=O)(=O)c2ccccc2)s1,inactive,inactive,inactive,inactive,–,–,–,–
C=CCC1=C(C)C(OC(=O)C2C(C=C(C)C)C2(C)C)CC1=O (stereo unspecified),inactive,inactive,inactive,inactive,–,-9.9% and -17.4%,inactive,–
Nc1ccccc1N,inactive,inactive,inactive,inactive,–,–,–,–
O=C(O)COc1nc(Cl)c(Cl)cc1Cl,inactive,inactive,inactive,inactive,–,-10.3%,inactive,–
Nc1ccc(Cl)cc1N,inactive,inactive,–,inactive,35.5 µM (active),-8.79% and -16.5%,inactive,–
COC(C)(C)CCCC(C)C/C=C/C(C)=C/C(=O)OC(C)C (stereo unspecified),inactive,inactive,inactive,inactive,–,-16.1% and -28.4%,inactive,–
